In article PMC7862700, “An all-to-all approach to the identification of sequence-specific readers for epigenetic DNA modifications on cytosine” one finds binding signal data, which are given here for two sequences.

What all share (test): DAPPL (digital affinity profiling via proximity ligation, sequencing); 10 mM Tris-HCl pH 7.5, 50 mM NaCl, 1 mM DTT, 4% glycerol, room temperature, 30 min; GST-TFs on glutathione beads, 16-mer random dsDNA library, 0.1% formaldehyde crosslink after washing; high values mean tight binding
Holding throughout (conditions): protein: recombinant; tags: N-terminal GST; dsDNA, one strand shown

In one experiment the target is T1, FLI1 (Homo sapiens, UniProt Q01543 1-452).
T1 sequence: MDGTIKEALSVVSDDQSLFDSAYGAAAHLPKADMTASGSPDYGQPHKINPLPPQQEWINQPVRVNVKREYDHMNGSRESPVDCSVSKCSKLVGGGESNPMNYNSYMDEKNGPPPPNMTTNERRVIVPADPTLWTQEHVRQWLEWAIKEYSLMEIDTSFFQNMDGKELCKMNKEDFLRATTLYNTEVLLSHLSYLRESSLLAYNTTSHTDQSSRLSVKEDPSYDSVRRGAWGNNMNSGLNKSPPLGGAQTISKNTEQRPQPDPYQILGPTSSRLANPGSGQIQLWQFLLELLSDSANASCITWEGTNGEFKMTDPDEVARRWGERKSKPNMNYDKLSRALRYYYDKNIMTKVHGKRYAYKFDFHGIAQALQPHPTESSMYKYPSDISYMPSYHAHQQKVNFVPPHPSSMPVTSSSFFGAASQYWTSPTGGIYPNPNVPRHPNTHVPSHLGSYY
The method, boiled down: (§1)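 Sequencing on an Illumina NextSeq500 followed washing, crosslinking with 0.1% formaldehyde, proximity ligation (BsaI/T4 ligase, 1 h, 37 °C) and PCR amplification of pools that had been incubated for 30 min at room temperature with 200 nmole of a random double-stranded 16-mer DNA library in Tris/NaCl/DTT/glycerol buffer. Each pool held DNA-barcoded human transcription factors, expressed in yeast as GST fusions and captured on glutathione beads, plus a tag-only sample. Binding signal is a hexamer's read frequency for a factor divided by its frequency in the tag-only sample.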

A further experiment deals with T2, ELK1 (Homo sapiens, UniProt P19419 1-428).
T2 sequence: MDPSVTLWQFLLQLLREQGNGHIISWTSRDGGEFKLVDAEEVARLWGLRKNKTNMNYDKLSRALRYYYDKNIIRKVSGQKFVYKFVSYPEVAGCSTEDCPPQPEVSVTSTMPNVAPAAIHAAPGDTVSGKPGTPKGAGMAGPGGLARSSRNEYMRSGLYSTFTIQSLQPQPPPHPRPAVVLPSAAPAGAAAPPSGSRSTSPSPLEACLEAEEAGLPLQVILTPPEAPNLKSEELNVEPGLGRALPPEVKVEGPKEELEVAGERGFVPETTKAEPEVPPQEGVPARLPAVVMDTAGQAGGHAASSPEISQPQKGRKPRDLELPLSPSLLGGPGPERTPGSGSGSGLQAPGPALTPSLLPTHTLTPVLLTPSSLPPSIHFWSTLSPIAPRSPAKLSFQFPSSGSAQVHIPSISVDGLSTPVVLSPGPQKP
The method, boiled down: as §1

The target in the next experiment is ELF1 (Homo sapiens, UniProt P32519 1-619). An outline of the steps:
as §1

For another experiment, the target named is T3, EHF (Homo sapiens, UniProt Q9NZC4 1-300).
T3 sequence: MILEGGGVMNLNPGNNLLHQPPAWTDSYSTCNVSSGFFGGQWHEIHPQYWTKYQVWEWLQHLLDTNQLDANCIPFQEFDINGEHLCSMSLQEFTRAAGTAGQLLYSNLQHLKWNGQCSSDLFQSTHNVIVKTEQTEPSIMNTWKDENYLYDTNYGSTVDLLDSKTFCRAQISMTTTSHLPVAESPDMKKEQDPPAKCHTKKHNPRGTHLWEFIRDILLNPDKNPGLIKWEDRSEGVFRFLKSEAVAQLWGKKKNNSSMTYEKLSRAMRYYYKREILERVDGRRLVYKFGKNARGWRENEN
The method, boiled down: as §1

The target of the next experiment is T4, ELK3 (Homo sapiens, UniProt P41970 1-407).
T4 sequence: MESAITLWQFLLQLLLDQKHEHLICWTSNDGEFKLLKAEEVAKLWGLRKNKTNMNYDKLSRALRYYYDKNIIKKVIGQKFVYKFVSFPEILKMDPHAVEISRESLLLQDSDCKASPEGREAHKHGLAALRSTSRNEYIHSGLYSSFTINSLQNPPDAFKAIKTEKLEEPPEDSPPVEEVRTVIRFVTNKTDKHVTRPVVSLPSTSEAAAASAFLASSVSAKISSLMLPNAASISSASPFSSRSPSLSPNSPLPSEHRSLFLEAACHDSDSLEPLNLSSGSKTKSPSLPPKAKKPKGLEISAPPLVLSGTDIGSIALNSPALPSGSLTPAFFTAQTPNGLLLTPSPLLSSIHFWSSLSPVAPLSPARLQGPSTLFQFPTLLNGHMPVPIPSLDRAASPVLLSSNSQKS
The method, boiled down:
as §1

A further experiment deals with T5, FEV (Homo sapiens, UniProt Q99581 1-238).
T5 sequence: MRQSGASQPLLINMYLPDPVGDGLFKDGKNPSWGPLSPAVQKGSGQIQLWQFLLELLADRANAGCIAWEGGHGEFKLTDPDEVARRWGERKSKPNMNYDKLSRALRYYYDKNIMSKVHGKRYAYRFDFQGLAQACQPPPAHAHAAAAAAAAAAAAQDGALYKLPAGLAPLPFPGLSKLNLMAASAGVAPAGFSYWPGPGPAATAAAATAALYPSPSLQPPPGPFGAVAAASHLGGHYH
An outline of the steps:
as §1

For another experiment, the target named is ETV5 (Homo sapiens, UniProt P41161 1-510). The method, boiled down:
as §1

The next experiment has as its target T6, SPIC (Homo sapiens, UniProt Q8N5J4 1-248).
T6 sequence: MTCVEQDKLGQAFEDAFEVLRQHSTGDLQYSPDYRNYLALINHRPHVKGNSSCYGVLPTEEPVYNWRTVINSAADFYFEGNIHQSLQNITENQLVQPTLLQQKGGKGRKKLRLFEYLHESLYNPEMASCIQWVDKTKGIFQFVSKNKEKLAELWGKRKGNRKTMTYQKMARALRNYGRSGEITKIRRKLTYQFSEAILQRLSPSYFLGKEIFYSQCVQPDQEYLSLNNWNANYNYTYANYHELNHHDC
An outline of the steps:
as §1

The target of the next experiment is ELF4 (Homo sapiens, UniProt Q99607 1-663). The method, boiled down:
as §1

The target of the next experiment is T7, ELK4 (Homo sapiens, UniProt P28324-2 1-405).
T7 sequence: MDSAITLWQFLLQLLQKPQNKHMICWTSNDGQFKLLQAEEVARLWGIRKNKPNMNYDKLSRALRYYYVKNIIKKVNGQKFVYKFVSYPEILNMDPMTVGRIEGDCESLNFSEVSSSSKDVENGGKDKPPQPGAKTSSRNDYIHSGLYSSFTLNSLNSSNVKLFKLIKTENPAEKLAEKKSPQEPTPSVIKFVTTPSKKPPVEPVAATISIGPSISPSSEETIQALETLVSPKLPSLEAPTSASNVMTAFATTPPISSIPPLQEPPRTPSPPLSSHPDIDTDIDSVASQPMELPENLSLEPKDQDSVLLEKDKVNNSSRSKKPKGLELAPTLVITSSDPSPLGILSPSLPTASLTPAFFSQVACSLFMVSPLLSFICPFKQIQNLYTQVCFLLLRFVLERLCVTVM
An outline of the steps: as §1

The target in the next experiment is T8, ETV2 (Homo sapiens, UniProt O00321 1-342).
T8 sequence: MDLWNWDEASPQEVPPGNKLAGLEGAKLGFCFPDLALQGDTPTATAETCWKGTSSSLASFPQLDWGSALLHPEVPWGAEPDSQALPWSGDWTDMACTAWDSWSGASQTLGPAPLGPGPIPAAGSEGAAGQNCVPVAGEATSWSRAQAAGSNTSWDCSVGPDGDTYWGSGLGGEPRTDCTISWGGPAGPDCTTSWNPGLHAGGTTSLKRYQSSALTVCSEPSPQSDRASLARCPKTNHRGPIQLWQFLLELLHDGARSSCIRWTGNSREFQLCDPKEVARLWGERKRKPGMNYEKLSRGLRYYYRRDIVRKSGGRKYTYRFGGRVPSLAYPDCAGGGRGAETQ
An outline of the steps: as §1

In another experiment the target is T9, ELF3 (Homo sapiens, UniProt P78545 1-371).
T9 sequence: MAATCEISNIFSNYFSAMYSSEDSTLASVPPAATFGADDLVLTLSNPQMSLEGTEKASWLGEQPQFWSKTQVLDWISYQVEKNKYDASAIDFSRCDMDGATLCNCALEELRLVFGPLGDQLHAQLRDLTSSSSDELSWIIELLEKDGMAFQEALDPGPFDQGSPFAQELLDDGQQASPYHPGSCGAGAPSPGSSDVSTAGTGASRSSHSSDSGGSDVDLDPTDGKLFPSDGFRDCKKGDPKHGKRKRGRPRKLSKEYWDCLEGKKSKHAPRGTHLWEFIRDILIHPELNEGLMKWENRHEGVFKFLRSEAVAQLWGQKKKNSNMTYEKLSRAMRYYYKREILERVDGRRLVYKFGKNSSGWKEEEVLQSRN
An outline of the steps: as §1

The target of another experiment is ETV1 (Homo sapiens, UniProt P50549 1-477). The method, boiled down:
as §1

Another experiment has as its target T10, GABPA (Homo sapiens, UniProt Q06546 1-454).
T10 sequence: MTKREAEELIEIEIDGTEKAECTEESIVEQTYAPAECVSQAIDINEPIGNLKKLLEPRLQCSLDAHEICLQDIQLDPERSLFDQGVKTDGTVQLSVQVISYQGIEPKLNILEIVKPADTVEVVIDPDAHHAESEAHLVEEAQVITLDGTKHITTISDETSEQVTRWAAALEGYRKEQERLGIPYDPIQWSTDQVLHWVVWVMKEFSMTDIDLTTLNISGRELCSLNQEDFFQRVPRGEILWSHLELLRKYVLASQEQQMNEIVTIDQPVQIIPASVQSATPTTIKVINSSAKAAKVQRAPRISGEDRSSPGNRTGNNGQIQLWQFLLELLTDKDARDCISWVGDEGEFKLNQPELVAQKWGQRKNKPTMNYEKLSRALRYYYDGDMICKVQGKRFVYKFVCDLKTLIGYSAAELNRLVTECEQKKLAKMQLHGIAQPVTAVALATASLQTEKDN
The method, boiled down: as §1

In the next experiment the target is T11, ERG (Homo sapiens, UniProt P11308 1-479).
T11 sequence: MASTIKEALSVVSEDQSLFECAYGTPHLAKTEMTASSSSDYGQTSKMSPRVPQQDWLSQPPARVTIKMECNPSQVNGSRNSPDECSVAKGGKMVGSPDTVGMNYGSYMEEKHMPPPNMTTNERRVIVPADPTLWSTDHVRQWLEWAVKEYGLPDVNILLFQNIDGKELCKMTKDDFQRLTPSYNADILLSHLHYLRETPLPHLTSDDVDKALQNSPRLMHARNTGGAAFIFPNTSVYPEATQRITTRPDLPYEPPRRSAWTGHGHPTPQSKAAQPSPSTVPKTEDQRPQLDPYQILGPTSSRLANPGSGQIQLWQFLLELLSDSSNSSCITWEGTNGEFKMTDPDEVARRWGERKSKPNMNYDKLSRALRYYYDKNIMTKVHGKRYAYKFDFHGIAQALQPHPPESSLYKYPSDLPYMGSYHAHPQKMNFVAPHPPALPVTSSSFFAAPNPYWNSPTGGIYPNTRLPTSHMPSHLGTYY
An outline of the steps:
as §1

For another experiment, the target named is SPI1 (Homo sapiens, UniProt P17947 1-270). An outline of the steps: as §1

Sequence of ELF4 (Q99607 whole entry): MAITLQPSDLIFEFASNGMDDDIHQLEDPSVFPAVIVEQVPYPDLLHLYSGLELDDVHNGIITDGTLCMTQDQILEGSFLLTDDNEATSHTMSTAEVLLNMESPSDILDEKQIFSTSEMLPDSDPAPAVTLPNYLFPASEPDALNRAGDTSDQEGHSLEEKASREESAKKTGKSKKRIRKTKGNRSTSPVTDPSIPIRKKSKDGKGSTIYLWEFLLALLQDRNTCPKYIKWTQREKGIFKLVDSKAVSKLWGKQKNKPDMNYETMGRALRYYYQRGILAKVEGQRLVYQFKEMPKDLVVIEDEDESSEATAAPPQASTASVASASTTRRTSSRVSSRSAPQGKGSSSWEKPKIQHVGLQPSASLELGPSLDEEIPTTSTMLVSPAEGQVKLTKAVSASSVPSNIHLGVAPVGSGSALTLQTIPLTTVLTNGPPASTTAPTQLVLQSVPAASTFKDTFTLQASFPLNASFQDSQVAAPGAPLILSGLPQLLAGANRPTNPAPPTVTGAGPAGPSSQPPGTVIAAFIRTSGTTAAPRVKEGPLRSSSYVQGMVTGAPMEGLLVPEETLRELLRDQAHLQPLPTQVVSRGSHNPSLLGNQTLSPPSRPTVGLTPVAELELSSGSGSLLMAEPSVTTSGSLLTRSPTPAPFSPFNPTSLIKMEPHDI
Sequence of ETV1 (P50549 whole entry): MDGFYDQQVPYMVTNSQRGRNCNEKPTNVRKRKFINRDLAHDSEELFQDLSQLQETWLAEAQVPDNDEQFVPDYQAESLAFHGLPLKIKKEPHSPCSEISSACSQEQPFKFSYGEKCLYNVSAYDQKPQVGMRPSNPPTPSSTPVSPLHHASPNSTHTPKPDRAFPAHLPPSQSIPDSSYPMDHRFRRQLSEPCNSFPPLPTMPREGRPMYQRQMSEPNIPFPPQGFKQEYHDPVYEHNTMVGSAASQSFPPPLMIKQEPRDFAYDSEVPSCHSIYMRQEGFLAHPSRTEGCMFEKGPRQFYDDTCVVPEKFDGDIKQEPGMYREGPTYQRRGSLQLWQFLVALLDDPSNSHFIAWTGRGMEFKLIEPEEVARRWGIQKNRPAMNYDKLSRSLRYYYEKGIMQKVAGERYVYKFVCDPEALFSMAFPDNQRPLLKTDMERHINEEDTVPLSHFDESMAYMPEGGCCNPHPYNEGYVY
Sequence of ETV5 (P41161 whole entry): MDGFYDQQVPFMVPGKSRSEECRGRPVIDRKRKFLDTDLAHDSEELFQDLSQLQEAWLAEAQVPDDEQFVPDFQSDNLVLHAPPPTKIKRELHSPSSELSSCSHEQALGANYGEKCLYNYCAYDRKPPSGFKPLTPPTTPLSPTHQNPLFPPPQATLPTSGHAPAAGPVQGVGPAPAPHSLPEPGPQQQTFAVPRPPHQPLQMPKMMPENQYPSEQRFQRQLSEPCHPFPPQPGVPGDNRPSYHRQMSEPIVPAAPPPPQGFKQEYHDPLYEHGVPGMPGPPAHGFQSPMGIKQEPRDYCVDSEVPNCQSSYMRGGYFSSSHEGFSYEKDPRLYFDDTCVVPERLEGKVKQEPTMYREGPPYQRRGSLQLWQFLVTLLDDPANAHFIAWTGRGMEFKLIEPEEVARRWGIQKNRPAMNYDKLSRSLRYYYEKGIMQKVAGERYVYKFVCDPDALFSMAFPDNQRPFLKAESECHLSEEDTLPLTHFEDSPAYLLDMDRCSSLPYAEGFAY
Sequence of ELF1 (P32519 whole entry): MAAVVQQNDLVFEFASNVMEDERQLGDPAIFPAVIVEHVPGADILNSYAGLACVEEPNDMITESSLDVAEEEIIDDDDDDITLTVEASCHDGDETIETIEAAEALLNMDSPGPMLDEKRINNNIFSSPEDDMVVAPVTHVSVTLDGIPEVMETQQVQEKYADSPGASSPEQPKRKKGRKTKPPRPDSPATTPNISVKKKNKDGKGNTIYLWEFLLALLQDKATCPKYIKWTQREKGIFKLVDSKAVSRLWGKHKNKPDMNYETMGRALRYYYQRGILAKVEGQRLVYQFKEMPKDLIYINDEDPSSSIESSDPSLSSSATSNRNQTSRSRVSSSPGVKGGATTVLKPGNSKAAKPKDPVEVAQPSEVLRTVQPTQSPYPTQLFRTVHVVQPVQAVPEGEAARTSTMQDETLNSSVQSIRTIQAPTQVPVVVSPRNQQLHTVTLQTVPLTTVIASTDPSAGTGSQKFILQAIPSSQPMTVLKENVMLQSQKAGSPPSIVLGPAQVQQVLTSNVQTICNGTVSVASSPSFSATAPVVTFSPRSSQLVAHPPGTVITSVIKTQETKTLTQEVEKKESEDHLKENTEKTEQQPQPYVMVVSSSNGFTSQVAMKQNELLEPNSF

Turning to GCAATG, the binding signal with FLI1 was 1.05 fold enrichment (6-mer frequency, TF over GST control); with ELK1, 1.08 fold enrichment (6-mer frequency, TF over GST control); in the experiment with ELF1, 1.08 fold enrichment (6-mer frequency, TF over GST control); in the experiment with EHF, 1.04 fold enrichment (6-mer frequency, TF over GST control); with ELK3 it was 1.03 fold enrichment (6-mer frequency, TF over GST control); in the experiment with FEV, 1.08 fold enrichment (6-mer frequency, TF over GST control). Moreover, the binding signal with ETV5 is 1.09 fold enrichment (6-mer frequency, TF over GST control); in the experiment with SPIC, 1.08 fold enrichment (6-mer frequency, TF over GST control); with ELF4, 1.04 fold enrichment (6-mer frequency, TF over GST control); with ELK4, 1.13 fold enrichment (6-mer frequency, TF over GST control); with ETV2, 1.07 fold enrichment (6-mer frequency, TF over GST control); with ELF3, 1.17 fold enrichment (6-mer frequency, TF over GST control). The binding signal with ETV1 was 1.06 fold enrichment (6-mer frequency, TF over GST control).

For the sequence CAACAA, the binding signal was 1.08 fold enrichment (6-mer frequency, TF over GST control) with FLI1; 1.08 fold enrichment (6-mer frequency, TF over GST control) with ELK1; 1.1 fold enrichment (6-mer frequency, TF over GST control) in the experiment with GABPA; 1.01 fold enrichment (6-mer frequency, TF over GST control) with ERG; 1.06 fold enrichment (6-mer frequency, TF over GST control) with ELF1; 1.05 fold enrichment (6-mer frequency, TF over GST control) with EHF. The binding signal was 1.02 fold enrichment (6-mer frequency, TF over GST control) with SPI1; 1.12 fold enrichment (6-mer frequency, TF over GST control) in the experiment with ELK3; 1.05 fold enrichment (6-mer frequency, TF over GST control) with FEV; 1.02 fold enrichment (6-mer frequency, TF over GST control) in the experiment with ETV5; 1.06 fold enrichment (6-mer frequency, TF over GST control) in the experiment with SPIC; 1.13 fold enrichment (6-mer frequency, TF over GST control) in the experiment with ELF4. Also, the binding signal with ELK4 is 1.02 fold enrichment (6-mer frequency, TF over GST control); in the experiment with ETV2, 1.08 fold enrichment (6-mer frequency, TF over GST control); with ELF3, 1.2 fold enrichment (6-mer frequency, TF over GST control); with ETV1, 1.05 fold enrichment (6-mer frequency, TF over GST control).
